Source: PubChem BioAssay (National Center for Advancing Translational Sciences (NCATS))
Rows were chosen to be rich in hits. Some 2.3% of all compounds tested hit in one or more screens of this group.
uPA surface inh = inhibitors of cell surface uPA generation | 330,000 compounds, 0.31% hits | cell surface uPA generation assay, qHTS | Potency, µM (series often up to 38.3 µM), inactives show at the highest dose activity change, negative = inhibition, actives largely listed as inhibitors | AID 540303; active means well fitted inhibition curve with a large enough effect; inconclusive means small, poorly fitted or top-dose-only effect; inactive means no such curve, though single readings can be large or run the other way; tested in mouse RAW 264.7 cells; further: on the % scale 0 is the no-effect control and ±100 the full control effect; nearly all actives have a fitted effect of over 55% in size
TDP-43 yeast inh = inhibitors of TDP-43 toxicity in yeast; TDP-43 expressing yeast growth rescue, BacTiter-Glo, 24 h; Potency, µM (titrated, usually from 46.1 µM), without a hit: top-dose growth rescue (activation), hits mostly activators; 410,000 compounds, 1.8% hits; AID 652104; further: % of control where 0% means no effect; nearly all actives have a fitted effect of over 50% in size
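Readout is BacTiter-Glo luminescence of cell growth, so inhibitors register as activators. TDP-43-expressing yeast at OD600=0.02 in galactose medium, after raffinose pregrowth to mid-log, were incubated with compound for 24 hr at 30 deg C.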
BCR signal inh = inhibitors of chronic active B-cell receptor signaling; ABC-DLBCL IkBa-CBG/CBR reporter, luminescence ratio, 4 h; 340,000 compounds, 0.05% hits; AID 493014; Potency, µM (titrated, usually from 46.1 µM), inactives show at the highest dose activity change, negative = inhibition, actives largely listed as inhibitors; active means well fitted inhibition curve with a large enough effect in the signal ratio, with a control signal flat, not every such curve was filed as active; inconclusive means small, poorly fitted or top-dose-only effect, or effect the other way, or a change in a side signal; the % refers to the signal ratio;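 further: plate controls were basal doxycycline-induced cells for no effect and cells given 10 µM MG132 for full effect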
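TMD8 ABC-DLBCL cells carrying doxycycline-inducible green luciferase fused to IkappaBalpha plus unfused red luciferase were exposed to compounds (up to 46 uM) for 4 hrs at 37C. Activity came from the overlap-corrected green/red luminescence ratio.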
aSyn yeast inh = alpha-synuclein toxicity inhibition in yeast; Yeast expressing alpha-synuclein, growth rescue, BacTiter-Glo, 24 h; Potency, µM (series often up to 46.1 µM), without a hit: top-dose growth rescue (activation), most hits filed as activators; 370,000 compounds, 0.14% hits; further: % of control where 0% means no effect; nearly all actives have a fitted effect of over 65% in size
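Readout is rescue of growth in alpha-synuclein-expressing yeast, so inhibitors of toxicity appear as activators. Growth after 24 hr at 30 deg C in galactose medium is quantified by luminescence.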
Abeta yeast res = compounds reversing amyloid beta toxicity in yeast. yeast expressing A-beta42, growth rescue, OD600, 48 h; response scale: 0% DMSO, 100% iron-clioquinol control. Potency, µM (titrated, usually from 46.1 µM), actives largely listed as activators. 410,000 compounds, 0.063% hits; further: nearly all actives have a fitted effect of over 55% in size
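Yeast growth medium received pinned compounds, then yeast cells expressing toxic A-beta were added; plates incubated at 30 C for 48 hr. Growth read as absorbance at 600 nm, normalized to DMSO and equimolar FeCl3 plus clioquinol controls.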
FUS yeast rescue = rescues growth of FUS-expressing yeast | S. cerevisiae FUS-expressing, growth rescue, OD600, 24 h | Potency, µM (top dose mostly 76.6 µM), actives largely listed as activators | 390,000 compounds, 0.24% hits | AID 1347120;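 further: plate controls were DMSO vehicle for no effect and reference control for full effect; nearly all actives have a fitted effect of over 55% in size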
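Absorbance at 600 nm, taken 24hr after compound addition, measured rescue of FUS-yeast growth at 30C. Induction used 2% galactose with seeding at OD 0.005. Controls: CP55940 from 92uM final, DMSO only.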
Active calls of the source: *; i = inactive; ? = inconclusive; / = no result shown; [ ] = another dose, or the depositor's remark. Unless noted, the call rests on the fitted dose curve; in most records, active means well fitted curve in the direction sought with a large enough effect; inconclusive means small, poorly fitted or top-dose-only effect, or another doubt; inactive means no such curve, though single readings can be large; an effect the other way counts as inactive or inconclusive. Potency means the concentration at half of the fitted maximal effect.

SMILES	uPA surface inh	TDP-43 yeast inh	BCR signal inh	aSyn yeast inh	Abeta yeast res	FUS yeast rescue
CC(C(=O)NCc1ccc2c(c1)OCO2)N1c2cccc3cccc(c23)S1(=O)=O (stereo unspecified)	2%	13µM*	-3%	0%	i	i
Cc1oc(-c2cccc(Cl)c2)nc1CN1CCC(C(=O)NC(C)c2ccccc2)CC1 (stereo unspecified)	/	-8%	/	/	i	i
CCCCOc1ccc(C(=O)Nc2ccc(OCC(=O)N3CCOCC3)cc2)cc1	7.1µM*	17%	1%	12%	i	/
CCc1ccc2nc3n[nH]c(N)c3cc2c1	-13%	29%	13µM*	3%	i	i
Cc1nnnn1/C(=C\c1ccccc1)C(=O)OCC(=O)NC(C)(C)C	-9%	-13%	?	1%	i	/
COC(=O)/N=C/c1c(NCc2ccccc2)nc2c(C)cccn2c1=O	3%	-7%[0.397 µM]	14%	1%	i	i
COc1ccc2c(c1)c1nnc(SCC(=O)N3C(C)CCCC3C)nc1n2C (stereo unspecified)	0%	14µM*	1%	8%	i	i
C[C@H](CO)N1C[C@H](C)[C@H](CN(C)S(=O)(=O)c2cccs2)Oc2ccc(NC(=O)Nc3ccc4c(c3)OCO4)cc2CC1=O	-11%	23%	?	-1%	i	25µM*
Cc1nc2c(OCc3cc(Cl)cc(Cl)c3)cccn2c1N(C)C(=O)CCC1CCCC1	/	35µM*	/	-44%	i	?
OC(c1ccccn1)c1c[nH]c2ccccc12 (stereo unspecified)	3%	0%	-3%	-7%	i	/
Cc1cccc(-c2nc(Nc3cccc(O)c3)c3ccccc3n2)c1	-7%	0%	?	-8%	i	i
O=C(c1cccc([N+](=O)[O-])c1)N1CCN(c2ccc(Cl)cc2)CC1	1%	?	4%	12%	i	/
CC(C)COC(=O)C1C(=O)CC(C)(O)C(C(=O)OCC(C)C)C1c1cccnc1 (stereo unspecified)	-1%	-13%	4%	-1%	i	/
O=C(Nc1ccc(F)cc1)C1CCCCC1	0%	20%	-9%	-12%	i	i
CCOc1ccc(C(=O)Nc2ccc3oc(-c4ccncc4)nc3c2)cc1	/	21%	/	/	i	i
CCOc1ccccc1OCC(=O)OCC(=O)Nc1ncc(Cl)cc1Cl	5%	-8%	2%	-1%	i	i
O=C(Nc1ccccc1Oc1ccccc1)NC1CCCCN(Cc2ccc(Cl)cc2)C1=O (stereo unspecified)	/	/	/	/	/	i
Cc1nn(-c2ccccc2)c2sc(-c3n[nH]c(=S)o3)cc12	-2%	?	?	-43%	i	7.1µM*
COc1cccc2c1C(=O)c1c(O)c3c(c(O)c1C2=O)C[C@@](O)(C(=O)CO)C[C@@H]3O[C@H]1C[C@H](N)[C@H](O)[C@H](C)O1	-76%	?	?	4.5µM*	i	i
CCn1c(/C=C2\C(=O)N(C)c3ccccc32)nc2ccccc2c1=O	-2%	?	-4%	1%	i	i
O=C(O/N=C(\c1ccccc1)c1ccccn1)c1ccc(Cl)c(Cl)c1	4%	30%	-1%	-8%	?	i
Cc1ccc(/C=C/C(=O)OCC(=O)Nc2ccc3[nH]c(=O)[nH]c3c2)o1	-3%	-6%	-5%	3%	i	i
Cc1ccc(S(=O)(=O)N2[C@@H](c3ccccc3)C(C(=O)O)=CC[C@H]2c2cccc(Cl)c2)cc1	-2%	35µM*	1%	-23%	i	i
O=C1c2ccccc2S(=O)(=O)c2cc(N3CCN(C(=O)c4ccccc4)CC3)ccc21	-6%	14%	/	1%	i	i
Nc1ccc(-n2cc(-c3ccccc3)[nH]c2=S)cc1	8%	10%	0%	-13%	i	i
SMILES	uPA surface inh	TDP-43 yeast inh	BCR signal inh	aSyn yeast inh	Abeta yeast res	FUS yeast rescue
CC(C)(C)NC(=O)c1ccnc(C(C)(C)C)c1	/	-22%	8%	1%	i	i
O=C(OCn1ncc(Br)c(Br)c1=O)c1ccccc1Cl	-6%	6.3µM*	?	-7%	i	i
COc1cc2oc3ccccc3c(=O)c2cc1OC	?	16µM*	29%	?	i	i
CCc1ccc(NC(=O)CSc2nccn2-c2ccc(F)cc2)cc1	/	16µM*	/	/	?	i
O=c1[nH]c(Sc2ccc([N+](=O)[O-])cc2[N+](=O)[O-])nc2ccccc12	?	13µM*	/	-16%	i	i
Cc1c(CC(=O)N2CCN(C(=O)C3COc4ccccc4O3)CC2)c(=O)oc2cc(O)cc(O)c12 (stereo unspecified)	4%	-7%	-4%	-18%	i	18µM*
O=C(NC1CCCCC1)c1ccc(-c2cn[nH]c2)c2ccoc12	/	22µM*	/	0%	i	i
COc1ccc(C2(C)NC(=O)N(CC(=O)Nc3ccc4[nH]c(=O)[nH]c4c3)C2=O)cc1 (stereo unspecified)	-4%	-29%	0%	1%	i	i
Cc1cc(C=O)c(C)n1-c1ccc(Cl)c(C(=O)O)c1	3%	-6%	-2%	-5%	i	i
CC1C(=O)C(C)(C)C(=O)OC1c1ccccc1 (stereo unspecified)	10%	0%	13%	-1%	i	i
Cc1ccc(NS(=O)(=O)c2ccc3[nH]c4c(c3c2)CCCC4)c(C)c1	/	?	/	/	i	i
CCOc1ccccc1-c1ccc2nccn2c1	/	13%	/	-1%	i	i
CCOc1ccc(NC(=O)N2CCOc3ccccc32)cc1	/	11µM*	/	/	i	i
CC1C(=O)N(Cc2cn(CCC3OCCO3)nn2)CCS(=O)(=O)N1Cc1ccc(-c2ccc(Cl)c(Cl)c2)cc1 (stereo unspecified)	/	16µM*	/	26%	i	?
O=C(C(=O)N1CCC(c2ccccc2)CC1)c1ccc(F)c(F)c1	/	22µM*	/	9%	i	i
Cc1ccc(S(=O)(=O)C(CNC(=O)c2ccc(C(F)(F)F)cc2)c2ccco2)cc1 (stereo unspecified)	/	-22%	-1%	/	i	?
COc1ccccc1N1CCN(C(=O)/C=C/c2ccc3c(c2)OCO3)CC1	10%	?	5%	5%	i	i
COc1ccc(-n2nc3c(c2NC(=O)c2ccccc2S(=O)(=O)C(F)F)CS(=O)(=O)C3)cc1	0%	-9%	3%	2%	i	i
O=C(CCCc1ccccc1)c1ccccc1	6%	14%	?	2%	i	i
C/C(=C\C(=O)c1ccccc1)Nc1ccc(O)cc1	-8%	-1%	?	-1%	i	/
CNC(=S)NNC(=O)CCn1nc(C)c(Br)c1C	/	-14%	/	-12%	i	i
